PubChem BioAssay (Tox21)
Inconclusive results are not listed. Values without a mark were called inactive. Active and inactive are the calls of the source. Calls follow the shape of the dose curve; as a rule, active = well fitted activation curve with a large enough effect in the repeat runs; inconclusive = weak or mixed curves; inactive = flat fitted curve, though single readings scatter. Positions of bridges follow the written chain, without caps; N, C: chain ends. Where a SMILES comes first, the peptide text is derived from it. Non-standard residues stand in square brackets, D forms with d. Residues, ends and D or L forms follow the SMILES beside them. hArg = N=C(N)NCCCC[C@H](N)C(=O)O; Mpa = O=C(O)CCS

Test: A CellTox Green Cytotoxicity Assay to monitor cytotoxicity in HepG2 cells - 24 hour (AID 1224878); also: nearly all actives have a fitted effect of over 45% in size
Conditions: CellTox Green fluorescence; series mostly up to 76.8 µM; cytotoxicity: at the top concentration
Method in brief: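 HepG2 cells, 600/well, preincubated 5 h with CellTox Green dye, then exposed to Tox21 compounds in DMSO at 37 C for up to 40 h. Dead-cell DNA fluorescence read at the indicated time point.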
% is scaled to controls: 0 for no effect and ±100 for the full control effect; potency is read from the fitted curve at half-maximal effect.

| Compound | cytotoxicity | Potency |
| --- | --- | --- |
| COc1ccc2c(c1)c1c3n2CCN(C)C3=NCC1 | 0.132% [at 35.3 µM] |  |
| Cn1c(=O)c2[nH]c(Br)nc2n(C)c1=O | -11.6% [at 35.3 µM] |  |
| CC(=O)C1C(=O)C=C(C)OC1=O (configuration not stated) | -5.74% |  |
| CN(C)CCN(C)CCO | 1.96% |  |
| CC(C)C1OCCN1CCOC(=O)NCCCCCCNC(=O)OCCN1CCOC1C(C)C (configuration not stated) | 11% |  |
| CC(=O)O[C@H]1C[C@@H]2CC[C@@]1(C)C2(C)C | 6.22% |  |
| CN1C[C@@H]2C[C@H]1CN2c1cc2c(cc1F)c(=O)c(C(=O)O)cn2C1CC1 | 0.282% [at 15.8 µM] |  |
| CC1(C)CC(OC(=O)CCCCCCCCC(=O)OC2CC(C)(C)NC(C)(C)C2)CC(C)(C)N1 | -8.38% [at 15.8 µM] |  |
| C=Cc1ccc(C(C)(C)C)cc1 | 25.7% |  |
| CCOc1ccccc1OCC1CNCCO1 (configuration not stated) | 0.243% [at 35.3 µM] |  |
| N[C@@H](Cc1ccc(O)cc1)C(=O)O | -12.9% [at 6.97 µM] |  |
| O=C(CCCCC(=O)Nc1c(I)cc(I)c(C(=O)O)c1I)Nc1c(I)cc(I)c(C(=O)O)c1I | -1.08% [at 35.3 µM] |  |
| O=C1NC(c2ccccc2)(c2ccccc2)C(=O)N1COP(=O)(O)O | 8.01% [at 35.3 µM] |  |
| OCCN1CCOCC1 | -3.74% |  |
| CC(C)c1ccc(C=O)cc1 | 2.13% |  |
| COc1c2occc2c(OC)c2c(=O)cc(C)oc12 | -10.1% [at 35.3 µM] |  |
| CCCCOCCOC(=O)COc1ccc(Cl)cc1Cl | 3.9% |  |
| CCC(C(=O)OCCN1CCOC(c2ccccc2)C1C)c1ccccc1 (configuration not stated) | -12.8% [at 35.3 µM] |  |
| C=C(C)[C@@H]1CC=C(C)CC1 | 8.01% |  |

| Compound | cytotoxicity | Potency |
| --- | --- | --- |
| CC(=O)CC(=O)Nc1ccc(C)cc1C | -7.72% |  |
| c1ccc2cnccc2c1 | -5.56% |  |
| CN(C)CCOC(=O)C(c1ccccc1)C1(O)CCCC1 (configuration not stated) | -0.681% [at 35.3 µM] |  |
| NCc1ccc(S(N)(=O)=O)cc1 | -12.6% [at 35.3 µM] |  |
| COc1cc(/C=C/C(N)=O)cc(OC)c1OC | -19.2% [at 35.3 µM] |  |
| NC(=O)[C@@H]1CSSCCC(=O)N[C@@H](CCCCN=C(N)N)C(=O)NCC(=O)N[C@@H](CC(=O)O)C(=O)N[C@@H](Cc2c[nH]c3ccccc23)C(=O)N2CCC[C@H]2C(=O)N1 ([Mpa][hArg]GDWPC-NH2; disulfide 1-7) | 2.03% [at 35.3 µM] |  |
| O=C1c2ccccc2C(=O)c2cc(Cl)ccc21 | 0.241% [at 6.97 µM] |  |
| Fc1ccccc1 | -2.38% |  |
| CC(C)(CO)C(O)C(=O)NCCCO (configuration not stated) | -0.118% |  |
| CC(=O)c1cc(C)oc1C | -12.3% |  |
| COc1cc(OC)nc(O[C@H](C(=O)O)C(OC)(c2ccccc2)c2ccccc2)n1 | -1.27% [at 35.3 µM] |  |
| CCO | -9.59% |  |
| C=C(C)c1cccc(C(C)(C)N=C=O)c1 | -1.53% |  |
| C=CC/C=C/C | 3.3% |  |
| CCCCCCCCCOC(=O)CCCCC(=O)OCCCCCCC |  | 24.5 µM (active) |
| CC(=O)N[C@@H](CO)C(=O)N[C@@H](CC(=O)O)C(=O)N[C@@H](CCCCN)C(=O)N1CCC[C@H]1C(=O)O (Ac-SDKP-OH) | -0.931% [at 35.3 µM] |  |
| CCC/C=C(\C=O)CC | 2.14% |  |
| CC(C)OC(=O)CCC(=O)OC(C)C | -12.7% |  |
